Records with an inconclusive call do not appear. Where a call stands in place of a potency, no number is given. Calls of active or inactive are those of the source. Unless noted, the call rests on the fitted dose curve; in most records, active means well fitted curve in the direction sought with a large enough effect in the repeat runs; inconclusive means weak or mixed curves; inactive means no such curve, though single readings can be large; an effect the other way counts as inactive or inconclusive.
Tests used:
[1] = qHTS assay to identify small molecule antagonists of the glucocorticoid receptor (GR) signaling pathway - cell viability counter screen (AID 720693); further: nearly all actives have a fitted effect of over 55% in size
[2] = qHTS assay for identifying genotoxic compounds that show differential cytotoxicity against isogenic chicken DT40 cell lines with known DNA damage response pathways - wild type cell line (AID 743012); further: nearly all actives have a fitted effect of over 60% in size; further: potency means the concentration at half of the fitted maximal effect
Procedure, shortened: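 300 wt DT40 cells/well; cpd (DMSO) pintool-transferred after ~0.5 h at 37 C/5% CO2; 40 h incubation; CellTiter-Glo added, 30 min RT; luminescence read.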

[3] = qHTS assay for identifying genotoxic compounds that show differential cytotoxicity against isogenic chicken DT40 cell lines with known DNA damage response pathways - Rev3 mutant cell line (AID 743014); further: nearly all actives have a fitted effect of over 55% in size; further: potency means the concentration at half of the fitted maximal effect
[4] = qHTS assay for identifying genotoxic compounds that show differential cytotoxicity against isogenic chicken DT40 cell lines with known DNA damage response pathways - Rad54/Ku70 mutant cell line (AID 743015); further: nearly all actives have a fitted effect of over 60% in size; further: potency means the concentration at half of the fitted maximal effect
[5] = qHTS assay to identify small molecule antagonists of the androgen receptor (AR) signaling pathway - cell viability counter screen (AID 743033; further: nearly all actives have a fitted effect of over 45% in size)
[6] = molecular target: Androgen receptor (Homo sapiens) (UniProt P10275); assay: qHTS assay to identify small molecule antagonists of the androgen receptor (AR) signaling pathway (AID 743035; active means well fitted inhibition curve with a large enough effect in the signal ratio in the repeat runs, not every such curve was filed as active; the % refers to the signal ratio; further: potency means the concentration at half of the fitted maximal effect)
Androgen receptor (Homo sapiens), sequence (P10275 whole entry, looked up): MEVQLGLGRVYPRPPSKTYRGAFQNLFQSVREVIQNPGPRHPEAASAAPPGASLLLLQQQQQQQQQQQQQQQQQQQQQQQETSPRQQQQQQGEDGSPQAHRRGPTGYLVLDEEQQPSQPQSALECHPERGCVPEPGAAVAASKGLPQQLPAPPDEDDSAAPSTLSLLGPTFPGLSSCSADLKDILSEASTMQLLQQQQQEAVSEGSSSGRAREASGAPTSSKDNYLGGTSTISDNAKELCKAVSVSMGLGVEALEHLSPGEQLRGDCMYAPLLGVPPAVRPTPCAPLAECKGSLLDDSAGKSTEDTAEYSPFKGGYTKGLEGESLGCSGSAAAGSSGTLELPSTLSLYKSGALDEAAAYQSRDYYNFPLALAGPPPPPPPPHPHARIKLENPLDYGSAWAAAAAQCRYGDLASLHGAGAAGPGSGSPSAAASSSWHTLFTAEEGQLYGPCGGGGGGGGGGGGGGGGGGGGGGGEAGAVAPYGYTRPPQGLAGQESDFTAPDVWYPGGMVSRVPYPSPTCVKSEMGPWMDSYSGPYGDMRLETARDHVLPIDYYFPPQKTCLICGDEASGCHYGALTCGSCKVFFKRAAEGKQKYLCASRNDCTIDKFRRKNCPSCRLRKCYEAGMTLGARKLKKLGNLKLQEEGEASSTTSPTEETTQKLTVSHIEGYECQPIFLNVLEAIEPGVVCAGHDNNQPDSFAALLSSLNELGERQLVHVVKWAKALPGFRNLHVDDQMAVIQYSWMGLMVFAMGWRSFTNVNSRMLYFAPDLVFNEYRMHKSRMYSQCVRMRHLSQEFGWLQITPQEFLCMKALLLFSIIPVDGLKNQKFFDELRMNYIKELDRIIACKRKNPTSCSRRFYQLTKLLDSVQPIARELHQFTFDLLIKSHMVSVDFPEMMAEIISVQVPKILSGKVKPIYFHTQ
Procedure, shortened: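 In this cell-based reporter screen, compounds were tested in concentration series against R1881-activated HEK293 cells expressing beta-lactamase under UAS control; after 16 h at 37C, FRET substrate was added and fluorescence read 2 h later.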

[7] = molecular target: Androgen receptor (Homo sapiens) (UniProt P10275); assay: qHTS assay to identify small molecule agonists of the androgen receptor (AR) signaling pathway using the MDA cell line (AID 743040; further: nearly all actives have a fitted effect of over 20% in size)
Procedure, shortened: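 Agonist activity is measured as luciferase luminescence in human MDA-kb2 cells whose MMTV reporter responds to both AR and GR. Compounds in DMSO incubate 16 h at 37C, 0% CO2, and ONE-Glo is read after 30 min.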

[8] = qHTS assay to identify small molecule antagonists of the androgen receptor (AR) signaling pathway using the MDA cell line - cell viability counter screen (AID 743041; further: nearly all actives have a fitted effect of over 45% in size)
Procedure, shortened: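 qHTS viability read-out; MDA-kb2 AR-luc; R1881-stimulated; 16 h exposure at 37C, 0% CO2; CellTiter-Fluor, 30 min; fluorescence intensity.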

[9] = molecular target: Androgen receptor (Homo sapiens) (UniProt P10275); assay: qHTS assay to identify small molecule antagonists of the androgen receptor (AR) signaling pathway using the MDA cell line (AID 743042; further: nearly all actives have a fitted effect of over 55% in size)
Procedure, shortened: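 MDA-kb2 cells (human breast carcinoma, stably carrying an MMTV-luciferase reporter responsive to AR and GR) were plated at 3,000 cells/well and preincubated 5 hr at 37C, then given compound plus R1881 agonist for 16 h. ONE-Glo luminescence was read.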

[10] = qHTS assay to identify small molecule antagonists of the thyroid receptor (TR) signaling pathway - cell viability counter screen (AID 743064); further: nearly all actives have a fitted effect of over 50% in size; further: potency means the concentration at half of the fitted maximal effect
Procedure, shortened: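 GH3.TRE-Luc cells, 4 h pre-plating; cpd + T3 1 nM final; 37 °C 23.5 h; CellTiter-Fluor 30 min; fluorescence read.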

[11] = qHTS assay to identify small molecule antagonists of the thyroid receptor (TR) signaling pathway (AID 743065); further: nearly all actives have a fitted effect of over 55% in size; further: potency means the concentration at half of the fitted maximal effect
Procedure, shortened: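 GH3.TRE-Luc rat pituitary cells carrying two TR response elements driving luciferase were plated for 4 h, given compound plus 1 nM T3 (final), and incubated 23.5 h at 37 C. ONE-Glo luminescence measured reporter inhibition; CellTiter-Fluor fluorescence tracked cytotoxicity.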

[12] = tested on: thyroid hormone receptor (rat, GH3 cells); assay: qHTS assay to identify small molecule agonists of the thyroid receptor (TR) signaling pathway (AID 743066; calls by dose curve)
[13] = molecular target: Estrogen receptor (Homo sapiens) (UniProt P03372); assay: qHTS assay to identify small molecule antagonists of the estrogen receptor alpha (ER-alpha) signaling pathway (AID 743069; active means well fitted curve in the direction sought with a large enough effect in the signal ratio in the repeat runs, not every such curve was filed as active; the % refers to the signal ratio)
Estrogen receptor (Homo sapiens), sequence (P03372 whole entry, looked up): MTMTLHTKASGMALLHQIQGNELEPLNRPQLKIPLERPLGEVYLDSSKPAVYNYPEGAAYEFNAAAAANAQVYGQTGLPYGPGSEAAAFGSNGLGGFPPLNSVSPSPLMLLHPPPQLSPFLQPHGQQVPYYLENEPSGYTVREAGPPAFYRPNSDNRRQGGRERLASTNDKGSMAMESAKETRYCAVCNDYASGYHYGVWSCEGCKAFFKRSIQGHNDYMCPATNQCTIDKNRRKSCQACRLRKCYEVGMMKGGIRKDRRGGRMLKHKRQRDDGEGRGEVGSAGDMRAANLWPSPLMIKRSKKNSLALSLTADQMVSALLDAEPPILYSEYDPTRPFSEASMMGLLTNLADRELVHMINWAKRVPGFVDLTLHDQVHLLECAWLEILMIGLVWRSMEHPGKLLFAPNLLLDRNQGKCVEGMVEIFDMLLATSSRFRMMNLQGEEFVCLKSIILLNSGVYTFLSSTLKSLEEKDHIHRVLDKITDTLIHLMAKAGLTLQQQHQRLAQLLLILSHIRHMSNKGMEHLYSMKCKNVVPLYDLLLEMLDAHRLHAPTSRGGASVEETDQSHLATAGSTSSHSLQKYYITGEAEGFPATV
Procedure, shortened: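 Screening used a UAS-driven beta-lactamase reporter integrated into HEK293 cells expressing ER-alpha, stimulated with 17beta-estradiol alongside test compounds over 18 hr at 37C; signal came from LiveBLAzer B/G FRET fluorescence.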

[14] = qHTS assay to identify small molecule antagonists of the estrogen receptor alpha (ER-alpha) signaling pathway - cell viability counter screen (AID 743074; calls by dose curve; further: nearly all actives have a fitted effect of over 45% in size)
[15] = molecular target: Estrogen receptor (Homo sapiens) (UniProt P03372); assay: qHTS assay to identify small molecule agonists of the estrogen receptor alpha (ER-alpha) signaling pathway (AID 743075; calls by dose curve)
[16] = molecular target: Estrogen receptor (Homo sapiens) (UniProt P03372); assay: qHTS assay to identify small molecule agonists of the estrogen receptor alpha (ER-alpha) signaling pathway using the BG1 cell line (AID 743079); further: nearly all actives have a fitted effect of over 20% in size
[17] = qHTS assay to identify small molecule antagonists of the estrogen receptor alpha (ER-alpha) signaling pathway using the BG1 cell line (AID 743080; calls by dose curve;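 further: BG1 cells stimulated with 17beta-estradiol alongside compound; nearly all actives have a fitted effect of over 25% in size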; further: potency means the concentration at half of the fitted maximal effect)
Procedure, shortened: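 Quantitative HTS on the Tox21 10K library: BG1 cells with endogenous ER-alpha and ERE-luciferase reporter, 17beta-estradiol stimulation, 21.5 h compound exposure, luminescence endpoint with parallel fluorescence cytotoxicity counter-read.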

[18] = qHTS assay to identify small molecule antagonists of the estrogen receptor alpha (ER-alpha) signaling pathway using the BG1 cell line - cell viability counter screen (AID 743081);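 further: compound given together with 17beta-estradiol as the ER stimulus; series mostly up to about 70 µM; nearly all actives have a fitted effect of over 45% in size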
[19] = molecular target: Aromatase (Homo sapiens) (UniProt P11511); assay: qHTS assay to identify aromatase inhibitors (AID 743083)
Aromatase (Homo sapiens), sequence (P11511 whole entry, looked up): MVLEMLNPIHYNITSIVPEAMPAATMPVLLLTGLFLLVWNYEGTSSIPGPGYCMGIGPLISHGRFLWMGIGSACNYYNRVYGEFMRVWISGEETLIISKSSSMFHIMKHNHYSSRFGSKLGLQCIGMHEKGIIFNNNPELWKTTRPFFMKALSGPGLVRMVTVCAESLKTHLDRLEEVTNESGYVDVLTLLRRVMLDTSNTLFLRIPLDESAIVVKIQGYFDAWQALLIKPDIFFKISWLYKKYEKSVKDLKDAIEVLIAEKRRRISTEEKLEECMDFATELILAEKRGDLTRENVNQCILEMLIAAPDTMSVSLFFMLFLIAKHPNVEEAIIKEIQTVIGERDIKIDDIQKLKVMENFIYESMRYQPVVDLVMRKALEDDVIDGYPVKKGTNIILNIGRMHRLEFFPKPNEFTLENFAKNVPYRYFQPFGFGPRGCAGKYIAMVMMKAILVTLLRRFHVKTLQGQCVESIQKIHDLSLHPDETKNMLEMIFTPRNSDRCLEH

[20] = molecular target: Androgen receptor (Homo sapiens) (UniProt P10275); assay: qHTS assay to identify small molecule agonists of the androgen receptor (AR) signaling pathway (AID 743036; active means well fitted activation curve with a large enough effect in the signal ratio in the repeat runs, with a control signal flat, not every such curve was filed as active; the % refers to the signal ratio)
Procedure, shortened: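 AR-bla HEK293 cells, 2,000/well; 4 h preincubation 37C/5% CO2; compound (DMSO) 16 h at 37C; LiveBLAzer B/G FRET substrate 2 h RT; fluorescence intensity read-out.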

SMILES | Potency [1] | Potency [2] | Potency [3] | Potency [4] | Potency [5] | Potency [6] | outcome [7] | Potency [8] | Potency [9] | Potency [10] | Potency [11] | outcome [12] | Potency [13] | outcome [14] | Potency [15] | Potency [16] | Potency [17] | Potency [18] | Potency [19] | outcome [20]
CCC1=C(C)CN(C(=O)NCCc2ccc(S(=O)(=O)NC(=O)NC3CCC(C)CC3)cc2)C1=O (stereo unspecified) | inactive | inactive | inactive | inactive | inactive | inactive | inactive | inactive | inactive | inactive | inactive | inactive | inactive | inactive | inactive | inactive | inactive | inactive | inactive | –
OCCCO | inactive | inactive | inactive | inactive | inactive | – | inactive | inactive | inactive | – | inactive | inactive | inactive | inactive | inactive | inactive | inactive | inactive | inactive | inactive
CCCCCCCCCCCCCCCCC(=O)O | inactive | inactive | inactive | inactive | inactive | – | inactive | inactive | inactive | inactive | inactive | inactive | – | inactive | – | – | – | inactive | inactive | inactive
O=C(Cl)c1cc(Cl)cc(Cl)c1 | inactive | inactive | inactive | inactive | inactive | – | – | inactive | – | inactive | inactive | inactive | inactive | inactive | inactive | inactive | inactive | inactive | inactive | –
CCOc1ccc2c(c1)C(C)CC(C)(C)N2 (stereo unspecified) | inactive | 27.3 µM (active) | 54.5 µM (active) | 48.6 µM (active) | inactive | – | inactive | inactive | inactive | inactive | inactive | inactive | – | inactive | – | – | – | inactive | inactive | inactive
CCCC1CCCC(=O)O1 (stereo unspecified) | inactive | inactive | inactive | inactive | inactive | – | – | inactive | – | inactive | inactive | inactive | inactive | inactive | inactive | inactive | inactive | inactive | inactive | –
C=CCCC | inactive | inactive | inactive | inactive | inactive | – | – | inactive | – | inactive | inactive | inactive | inactive | inactive | inactive | inactive | inactive | inactive | inactive | –
Clc1cccc(C(c2ccc3nc[nH]c3c2)n2ccnc2)c1 (stereo unspecified) | inactive | 21.1 µM (active) | 26.6 µM (active) | 26.6 µM (active) | inactive | – | inactive | inactive | – | inactive | – | inactive | – | – | inactive | – | 11.9 µM (active) | inactive | – | –
CCCN(C1CCN(C(=O)C2CCNCC2)CC1)[C@@H]1CCc2ccc(OC)cc2C1 | inactive | 15.4 µM (active) | 15.4 µM (active) | 19.3 µM (active) | inactive | – | inactive | – | inactive | 68.6 µM (active) | 54.5 µM (active) | inactive | – | – | – | – | – | – | inactive | inactive
CC(C(=O)O)c1ccc2c(c1)Cc1cccnc1O2 (stereo unspecified) | inactive | inactive | inactive | inactive | inactive | – | inactive | inactive | inactive | inactive | inactive | inactive | – | inactive | – | – | – | inactive | inactive | –
NC(=O)c1ccccc1 | inactive | inactive | inactive | inactive | inactive | inactive | inactive | inactive | inactive | inactive | inactive | inactive | – | inactive | inactive | inactive | inactive | inactive | inactive | inactive
O=C(Nc1ccccc1)c1cc([N+](=O)[O-])ccc1Cl | inactive | 68.6 µM (active) | 68.6 µM (active) | 68.6 µM (active) | inactive | 24.5 µM (active) | inactive | – | inactive | – | 61.1 µM (active) | inactive | – | inactive | inactive | – | – | inactive | inactive | inactive
CC(=O)Oc1cccc2c1C(=O)c1c(OC(C)=O)cc(C(=O)O)cc1C2=O | inactive | inactive | inactive | inactive | inactive | – | inactive | – | inactive | – | inactive | inactive | – | inactive | – | – | – | inactive | inactive | –
CC[C@H](NC(C)C)[C@H](O)c1ccc(O)c2[nH]c(=O)ccc12 | inactive | inactive | inactive | inactive | inactive | inactive | inactive | inactive | inactive | – | inactive | inactive | inactive | inactive | inactive | inactive | inactive | inactive | inactive | inactive
CC(C)(C)N | inactive | inactive | inactive | inactive | inactive | – | – | inactive | – | inactive | inactive | inactive | inactive | inactive | inactive | inactive | inactive | inactive | inactive | –
O=C(O)CCc1nc2ccccc2[nH]1 | inactive | inactive | inactive | inactive | inactive | – | – | inactive | – | inactive | inactive | inactive | inactive | inactive | inactive | inactive | inactive | inactive | inactive | –
CCCc1nc(C)c2c(=O)[nH]c(-c3cc(S(=O)(=O)N4CCN(CC)CC4)ccc3OCC)nn12 | inactive | inactive | inactive | inactive | inactive | inactive | – | inactive | inactive | – | – | – | – | inactive | – | – | – | inactive | inactive | –

Source: PubChem BioAssay (Tox21)
